Inconclusive results are not listed. Entries that show only a call come without a potency. Activity calls are given as the source filed them. The call rests on the fitted dose curve; in most records, active means well fitted inhibition curve with a large enough effect; inconclusive means small, poorly fitted or top-dose-only effect; inactive means flat fitted curve, though single readings scatter.
Target: Calcium and integrin-binding protein 1 (Homo sapiens) (UniProt Q99828)
Assay: Primary qHTS for Identification of Calcium Integrin Binding Protein 1 (CIB1) Competitor (AID 1508620);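 further: GST tagged CIB1 binding a fluorescein labelled alphaIIb integrin peptide tracer; top concentration of the series differs between compounds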
Details: CIB1-GST / FITC-alphaIIb peptide fluorescence polarization; series mostly up to 114 µM
How it was run: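 Fluorescence polarization competition: CIB1-GST (1 uM final) preincubated with compound 15 min at room temperature, then FITC-labeled alphaIIb peptide (100 nM final) added for another 15 min. Polarization read at Ex 480/Em 540.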

Calcium and integrin-binding protein 1 (Homo sapiens), sequence (Q99828 whole entry, looked up): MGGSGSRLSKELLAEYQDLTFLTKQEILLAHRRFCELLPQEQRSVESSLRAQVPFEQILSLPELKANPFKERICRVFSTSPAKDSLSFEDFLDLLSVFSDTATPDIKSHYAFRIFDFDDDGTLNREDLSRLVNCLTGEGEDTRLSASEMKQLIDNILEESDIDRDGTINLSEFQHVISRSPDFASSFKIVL

Row | SMILES | Potency
1 | CCOC(=O)c1ccoc1-c1ccc2ncnc(NCCc3cnc[nH]3)c2c1 | inactive
2 | CC(C)Oc1ccc(-c2ccc(=O)n(CC(=O)NCCc3ccccc3)n2)cc1 | inactive
3 | CCOC(=O)CCC(=O)Nc1ncnc2c1C(c1ccccc1)c1c(ccc3ccccc13)O2 (centres undefined) | inactive
4 | Nc1ccc(S(=O)(=O)N2CCCN(S(=O)(=O)c3ccc4c(c3)OCCO4)CC2)cc1 | inactive
5 | COc1cccc(CN2C(=O)c3ccccc3NC2c2ccc(OC)c(COc3ccc(NC(C)=O)cc3)c2)c1 (centres undefined) | inactive
6 | Cc1cnc(-c2ccccc2C(C)C)nc1NCc1ccc(C2CCCNC2)cc1 (centres undefined) | inactive
7 | O=C(Nc1ccc(Cl)c(S(=O)(=O)N2CCOCC2)c1)c1ccc(S(=O)(=O)N2CCOCC2)cc1 | inactive
8 | CCc1ccc(NC(=O)c2cnn3c(C)cc(-c4ccccc4)nc23)cc1 | inactive
9 | CC1=C(C(=O)Nc2ccc(Cl)cc2)C(c2ccccc2Br)N=C(Nc2nc3ccccc3o2)N1 (centres undefined) | inactive
10 | O=S(=O)(c1ccccc1)N1CCN(c2nc(-c3ccc(Br)cc3)cs2)CC1 | inactive
11 | Cn1c2cc(B(O)O)sc2c2cnn(Cc3ccccc3F)c(=O)c21 | inactive
12 | Fc1ccccc1-c1nc(-c2ccccc2)no1 | inactive
13 | N#Cc1nc(-c2cccc3ccccc23)oc1NCC#CCOC(=O)c1cccs1 | inactive
14 | O=C(Nc1ccc(-c2ccccc2)cc1)Nc1nnc(-c2ccncc2)s1 | inactive
15 | Cc1ccc(OCCn2c(CCNC(=O)c3cc(N)ccc3N)nc3ccccc32)cc1 | inactive
16 | Cc1cc(N[S+](=O)([O-])c2ccc(NC(=O)Cc3ccc4c(c3)CCO4)cc2)no1 | inactive
17 | O=C(Cc1ccc(Cl)c(Cl)c1)Nc1ccc(S(=O)(=O)O)cc1 | inactive
18 | O=C(O)c1ccc(-n2cccc2/C=C2\SC(=O)N(Cc3ccc(Cl)cc3)C2=O)cc1 | inactive
19 | CC(=O)Nc1cc2c(s1)CNCC2 | inactive
20 | O=[S+]([O-])(c1ccc2c(c1)OCCO2)N1CCN([S+](=O)([O-])c2c(O)cc(F)cc2F)CC1 | inactive

Row | SMILES | Potency
21 | Cc1ccc(-c2ccc(=O)n(CC(=O)N(C)C(C)c3cccs3)n2)cc1 (centres undefined) | inactive
22 | NC(=O)N1CCN(c2nc(-c3ccc(Br)cc3)cs2)CC1 | inactive
23 | Cc1cc(C)n2ncc(C(=O)Nc3cc(Cl)cc(Cl)c3)c2n1 | inactive
24 | O=C(Nc1ccc(-c2nc3ccccc3[nH]2)cc1)Nc1ccc2occc2c1 | inactive
25 | Cc1ccc(OCCn2c(CCNC(=O)c3ccc4cc[nH]c4c3)nc3ccccc32)cc1 | inactive
26 | CC(=O)c1ccc(-c2ccc3ncnc(NCc4ccc(C)o4)c3c2)o1 | inactive
27 | Cc1cc(C)nc(NC(=S)N2CCN(c3ccc(Cl)c(Cl)c3Cl)CC2)c1 | inactive
28 | CCOc1ccc(C(=O)Nc2ccc(-c3nc4ccccc4o3)cc2)cc1[N+](=O)[O-] | inactive
29 | CC(C)(C)CNc1ncnc2ccc(-c3ccc(C(=O)O)o3)cc12 | inactive
30 | COc1ccc(-c2nnc3n2N=C(c2c(OC)cccc2OC)CS3)cc1 | inactive
31 | Cc1ccc(OCCn2c(CCNC(=O)Cc3ccccc3)nc3ccccc32)cc1 | inactive
32 | O=C(NC1CCCc2c1cnn2CCO)c1ccccn1 (centres undefined) | inactive
33 | COc1ccc(NS(=O)(=O)c2ccc3c(c2)CCC(=O)N3)cc1 | inactive
34 | Cc1nnc(-c2ccccc2C(C)C)nc1NCc1ccc(-c2cccnc2)cc1 | inactive
35 | Cc1cc2c(s1)c1cnn(Cc3ccc(Cl)cc3)c(=O)c1n2C | inactive
36 | S=C(NCCCN(Cc1ccc(Cl)c(Cl)c1)c1ccc(Br)cn1)NCCc1cnc[nH]1 | inactive
37 | COc1ccc2nc(-c3ccc(N(C)C)cc3)sc2c1 | inactive
38 | O=C(Nc1ccc(N2CCOCC2)c(C(F)(F)F)c1)Nc1nnc(-c2ccncc2)s1 | inactive
39 | O=C(Cc1ccc(Cl)c(Cl)c1)Nc1ccc(S(=O)(=O)Nc2cncnc2)cc1 | inactive
